Compounds without any hit were thinned out: in the full panel of roughly 83,000, 20% have a hit.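 Negative percent growth values reflect cell death: -40 means 40% of the cells present at the start died, and -100 means all died.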 Values without a mark were called inactive. The source made the active and inactive calls. The calls were made as follows: active = growth percent below 10; inactive = the rest.
Assays:
Experiment in all cases: NCI-60 one-dose screen, 48 h (100 = growth as untreated, 0 = no growth, -100 = all killed)
Conditions in all cases: 10 µM unless noted
SR leukemia = system: SR leukemia
RPMI-8226 leukemia = system: RPMI-8226 leukemia
OVCAR-8 ovarian = system: OVCAR-8 ovarian
OVCAR-5 ovarian = system: OVCAR-5 ovarian
SK-OV-3 ovarian = system: SK-OV-3 ovarian
IGROV1 ovarian = system: IGROV1 ovarian
HS 578T breast = system: HS 578T breast
NCI/ADR-RES ovarian = system: NCI/ADR-RES ovarian
OVCAR-4 ovarian = system: OVCAR-4 ovarian
OVCAR-3 ovarian = system: OVCAR-3 ovarian

Compound	growth (SR leukemia)	growth (RPMI-8226 leukemia)	growth (OVCAR-8 ovarian)	growth (OVCAR-5 ovarian)	growth (SK-OV-3 ovarian)	growth (IGROV1 ovarian)	growth (HS 578T breast)	growth (NCI/ADR-RES ovarian)	growth (OVCAR-4 ovarian)	growth (OVCAR-3 ovarian)
Clc1ccc2c(N/N=C/c3c[nH]c4ccccc34)ccnc2c1	2.13% (active)	-25% (active)	-68% (active)	-83.9% (active)	-85.6% (active)	-87.2% (active)	-47% (active)	-71.8% (active)		
COc1ccc(NC2=C(Br)C(=O)C(C)=C(C)C2=O)cc1OC	71.2%	70.8%	96%		83.8%	86%	97.6%	97.3%	14.1%	107%
CC(C)Sc1nc(-c2ccccc2)c(C#N)c(N2CCOCC2)n1	78.9%	90.7%	69.3%	59.8%	86.8%	5.14% (active)	50%	71.1%		
O=C1Nc2cc(Cl)ccc2/C1=C\c1ccc(OCc2ccccc2)cc1	105%	107%	100%	101%	103%	91.6%	96.7%	104%		
Cc1cc2nc3c4cc(C#N)ccc4n(CCN(C)C)c3nc2cc1C	0.51% (active)		-33.2% (active)	6.4% (active)	-4.4% (active)		-15% (active)	5.29% (active)	0.732% (active)	
COc1ccc([C@@H]2C(=O)N(c3cc(OC)c(OC)c(OC)c3)[C@H]2c2ccc(OC)c(O)c2)cc1	20%		10.6%	32.4%	30.3%	22.5%	14.9%	13.6%	58.9%	
CC(C)(C)OC(=O)Nc1ccc(-c2cccc(Oc3ccc4nnc(Cl)n4n3)c2)cc1	36%		71.3%		95.5%		94.5%	70.8%		
COc1ccc(NC(=O)CCCCCCNC(=O)C(O)(O)C(F)(F)F)cc1	15%		22.3%	31.3%	4.07% (active)	62.4%	56.9%	49.8%	77.7%	49.1%
Cc1ccc2c(n1)C(=O)C(Cl)=C(Nc1ccc(C(=O)OC(C)(C)C)cc1)C2=O	-11.5% [9.25 µM] (active)		80.3% [9.25 µM]	127% [9.25 µM]	101% [9.25 µM]	84.8% [9.25 µM]	101% [9.25 µM]	84.9% [9.25 µM]		1.44% [9.25 µM] (active)
COc1cc(C(=O)c2cc(C(C)=O)c3cccc(C)n23)cc(OC)c1OC	17%		50.8%	65.8%	46.6%	43.9%	44.2%	22.1%	74.1%	
N#Cc1cnc2ccc(-c3cnc4n[nH]nc4c3)cc2c1N1CCc2cc(F)c(Cl)cc21	3.77% (active)		16.7%	31.6%	-0.177% (active)	-8.77% (active)	-10.7% (active)	45%	-16.9% (active)	26.2%
CN1CCN(c2ccc(Nc3nc(NCCCNS(=O)(=O)c4ccc(C(F)(F)F)cc4)c4sccc4n3)cc2)CC1	7.01% (active)		-72.2% (active)	-3% (active)	-37% (active)	-6.63% (active)	-35% (active)	-2.63% (active)	-35% (active)	-74.1% (active)
Cn1c2nc3ccccc3c-2cc2ccccc21	18.7%	54.9%	32.8%		48.9%	-10.8% (active)	55.9%	42.6%		
C/C(CC1(O)C(=O)Nc2ccccc21)=N\O (stereo not given)	100%		101%	99.2%	108%	97.9%	97.4%	95.9%	95.1%	106%
NS(=O)(=O)c1nnc(/N=C/c2c(O)[nH]c3ccccc23)s1	98.3%		99.9%	121%	99.5%		102%	107%	98.5%	107%
